# About 7,900 targets were measured; listed, in parts, are those with a hit and a random draw of the rest. About 0.6% of all pairs of compound and target were hits. A number with no mark means an inactive call.
# Tests used:
# Assay in all cases: log2 fold change, soluble protein after heating vs DMSO (PISA); higher = thermal stabilisation; K562 cells, 10 uM, 30 min; active = over 0.2 and 3.5 SD of the protein, either way, in both replicates (recomputed)
# [1] = compound: CC[C@@H]1C(=O)N(C)c2cnc(Nc3ccc(C(=O)NC4CCN(C)CC4)cc3OC)nc2N1C1CCCC1
# Outline: (§1)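 Thermal stability values are relative to control samples and come from duplicates. They are expressed as log2 fold changes. For measurement, K562 cells (2×10^6 cells/mL) received 10 μM compound for 30 min, and aliquots were heated for 3 min over 48°C-58°C, pooled, and extracted at 4°C in PBS with 0.5% NP-40. Soluble protein, the supernatant after 21,000xg for 90 min, was quantified by TMTpro 16plex LC-MS/MS with equalised channel sums.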
# [2] = compound: CC[C@@H]1C(=O)N(C)c2cnc(Nc3ccc(C(=O)N[C@H]4CC[C@H](N5CCN(CC6CC6)CC5)CC4)cc3OC)nc2N1C(C)C [volasertib]
# Outline: as §1
# [3] = compound: CC[C@H](C)[C@@H](C(=O)N[C@@H]([C@@H](C)O)C(=O)N[C@@H](CC(C)C)C(=O)[C@]1(CO1)C)NC(=O)[C@H]([C@@H](C)CC)N(C)C(=O)C [epoxomicin]
# Outline: as §1
# [4] = compound: CCn1c(C(=O)N(C2CC2)C2CC2)cc2c3c(ncn3C)c(Nc3cc(C)n(C)n3)nc21
# Outline: as §1
# [5] = compound: CN(C)CC(=O)Nc1ccc2[nH]c(=O)c3ccccc3c2c1
# Outline: as §1
# [6] = compound: CN(CCOC1=CC=C(C=C1)C[C@H]2C(=O)NC(=O)S2)C3=CC=CC=N3 (racemic) [rosiglitazone]
# Outline: as §1
# [7] = compound: CN1CC[C@H](c2c(O)cc(O)c3c(=O)cc(-c4ccccc4Cl)oc23)[C@H](O)C1 [alvocidib]
# Outline: as §1
# [8] = compound: CN1CCc2c(c3ccccc3n2Cc2ccc(C(=O)NO)cc2)C1 [Tubastatin A]
# Outline: as §1
# [9] = compound: CNC(=O)C1=CC=CC=C1NC2=NC(=NC=C2Cl)NC3=C(C=C(C=C3)N4CCOCC4)OC
# Outline: as §1
# [10] = compound: CNC(=O)c1ccc(Nc2ncc(C(F)(F)F)c(NCc3nccnc3N(C)S(C)(=O)=O)n2)cc1 [defactinib]
# Outline: as §1
# [11] = compound: CNCc1ccc(-c2[nH]c3cc(F)cc4c3c2CCNC4=O)cc1 [rucaparib]
# Outline: as §1
# [12] = compound: COC(=O)N[C@@H](C)CNc1nccc(-c2cn(C(C)C)nc2-c2cc(Cl)cc(NS(C)(=O)=O)c2F)n1 [encorafenib]
# Outline: as §1
# [13] = compound: COC(=O)[C@H](CCSC)NC(=O)C1=C(C=C(C=C1)NC[C@H](CS)N)C2=CC=CC=C2
# Outline: as §1
# [14] = compound: CC[C@H](C)N1C=C(C2=C(C=C(C=C21)C3=CN=C(C=C3)N4CCNCC4)C(=O)NCC5=C(C=C(NC5=O)C)C)C
# Outline: as §1
# [15] = compound: CCn1cc(-c2ccnc3[nH]c(-c4cccc(CN(C)C)c4)cc23)c(-c2ccc(NC(=O)N(C)C)cc2)n1
# Outline: as §1
# [16] = compound: CN1C2=C(C3=C1C(=O)N(N=C3)CC4=CC(=CC=C4)N)SC(=C2)S(=O)C
# Outline: as §1
# [17] = compound: CN1CCC(CNc2ccc3ncc(-c4cccc(OC(F)(F)F)c4)n3n2)CC1
# Outline: as §1
# [18] = compound: CN1CCN(CCOc2cc(OC3CCOCC3)c3c(Nc4c(Cl)ccc5c4OCO5)ncnc3c2)CC1 [saracatinib]
# Outline: as §1
# [19] = compound: CN1CCN(c2nc(C3=C(c4c[nH]c5ccccc45)C(=O)NC3=O)c3ccccc3n2)CC1 [sotrastaurin]
# Outline: as §1
# [20] = compound: CNc1nc(-c2ccc3c(N)n[nH]c3c2)cc(N2C[C@@H](C(=O)NC3CCCCC3)CC[C@H]2C)n1
# Outline: as §1
# UniProt P48645, sequence (P48645 whole entry, looked up): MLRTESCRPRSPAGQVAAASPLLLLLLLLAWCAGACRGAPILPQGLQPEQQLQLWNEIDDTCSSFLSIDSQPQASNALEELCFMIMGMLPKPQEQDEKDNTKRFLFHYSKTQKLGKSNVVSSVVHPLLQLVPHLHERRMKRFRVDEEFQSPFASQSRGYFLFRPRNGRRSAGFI
# UniProt Q9Y5B8, sequence (Q9Y5B8 whole entry, looked up): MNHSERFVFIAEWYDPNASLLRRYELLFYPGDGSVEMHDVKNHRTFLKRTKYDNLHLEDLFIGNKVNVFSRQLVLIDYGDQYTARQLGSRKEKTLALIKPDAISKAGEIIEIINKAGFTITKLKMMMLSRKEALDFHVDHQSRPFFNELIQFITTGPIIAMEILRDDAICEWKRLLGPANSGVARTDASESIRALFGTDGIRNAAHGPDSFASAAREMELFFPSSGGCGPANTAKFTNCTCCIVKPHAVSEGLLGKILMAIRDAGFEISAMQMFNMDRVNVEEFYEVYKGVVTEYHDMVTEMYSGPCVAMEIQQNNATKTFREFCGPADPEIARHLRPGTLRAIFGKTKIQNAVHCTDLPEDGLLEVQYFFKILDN
# UniProt O60361, sequence (O60361 whole entry, looked up): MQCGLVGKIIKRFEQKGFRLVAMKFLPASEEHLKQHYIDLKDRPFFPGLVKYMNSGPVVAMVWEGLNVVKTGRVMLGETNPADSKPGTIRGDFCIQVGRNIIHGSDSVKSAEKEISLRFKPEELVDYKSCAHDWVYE
# UniProt O75607, sequence (O75607 whole entry, looked up): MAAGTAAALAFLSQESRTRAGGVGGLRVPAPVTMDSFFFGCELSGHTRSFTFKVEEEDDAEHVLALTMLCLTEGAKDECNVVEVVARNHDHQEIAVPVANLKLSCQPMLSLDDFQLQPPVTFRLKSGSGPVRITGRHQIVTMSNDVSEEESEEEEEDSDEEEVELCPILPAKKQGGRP
# UniProt Q9UK23, sequence (Q9UK23 whole entry, looked up): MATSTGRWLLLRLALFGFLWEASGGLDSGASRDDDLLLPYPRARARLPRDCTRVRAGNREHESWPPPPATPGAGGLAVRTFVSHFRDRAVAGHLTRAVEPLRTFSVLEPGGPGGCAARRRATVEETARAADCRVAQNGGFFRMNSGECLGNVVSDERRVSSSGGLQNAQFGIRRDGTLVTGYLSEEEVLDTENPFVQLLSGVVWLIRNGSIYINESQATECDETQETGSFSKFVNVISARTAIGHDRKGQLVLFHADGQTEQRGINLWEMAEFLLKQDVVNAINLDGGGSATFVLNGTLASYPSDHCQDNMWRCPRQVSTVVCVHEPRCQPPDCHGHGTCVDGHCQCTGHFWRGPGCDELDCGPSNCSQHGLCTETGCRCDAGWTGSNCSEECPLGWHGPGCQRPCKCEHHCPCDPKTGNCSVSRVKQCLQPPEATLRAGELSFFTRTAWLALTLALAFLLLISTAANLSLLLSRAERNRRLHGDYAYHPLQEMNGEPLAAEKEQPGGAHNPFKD
# UniProt Q9H3L0, sequence (Q9H3L0 whole entry, looked up): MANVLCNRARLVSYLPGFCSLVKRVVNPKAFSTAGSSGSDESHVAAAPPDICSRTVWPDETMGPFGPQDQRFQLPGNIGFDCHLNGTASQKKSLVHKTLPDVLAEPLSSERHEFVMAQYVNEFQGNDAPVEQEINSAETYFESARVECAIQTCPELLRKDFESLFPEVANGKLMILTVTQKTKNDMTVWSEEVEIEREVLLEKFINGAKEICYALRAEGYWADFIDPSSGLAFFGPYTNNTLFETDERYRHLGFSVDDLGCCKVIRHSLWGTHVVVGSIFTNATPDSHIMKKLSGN
# UniProt Q9H4L5, sequence (Q9H4L5 whole entry, looked up): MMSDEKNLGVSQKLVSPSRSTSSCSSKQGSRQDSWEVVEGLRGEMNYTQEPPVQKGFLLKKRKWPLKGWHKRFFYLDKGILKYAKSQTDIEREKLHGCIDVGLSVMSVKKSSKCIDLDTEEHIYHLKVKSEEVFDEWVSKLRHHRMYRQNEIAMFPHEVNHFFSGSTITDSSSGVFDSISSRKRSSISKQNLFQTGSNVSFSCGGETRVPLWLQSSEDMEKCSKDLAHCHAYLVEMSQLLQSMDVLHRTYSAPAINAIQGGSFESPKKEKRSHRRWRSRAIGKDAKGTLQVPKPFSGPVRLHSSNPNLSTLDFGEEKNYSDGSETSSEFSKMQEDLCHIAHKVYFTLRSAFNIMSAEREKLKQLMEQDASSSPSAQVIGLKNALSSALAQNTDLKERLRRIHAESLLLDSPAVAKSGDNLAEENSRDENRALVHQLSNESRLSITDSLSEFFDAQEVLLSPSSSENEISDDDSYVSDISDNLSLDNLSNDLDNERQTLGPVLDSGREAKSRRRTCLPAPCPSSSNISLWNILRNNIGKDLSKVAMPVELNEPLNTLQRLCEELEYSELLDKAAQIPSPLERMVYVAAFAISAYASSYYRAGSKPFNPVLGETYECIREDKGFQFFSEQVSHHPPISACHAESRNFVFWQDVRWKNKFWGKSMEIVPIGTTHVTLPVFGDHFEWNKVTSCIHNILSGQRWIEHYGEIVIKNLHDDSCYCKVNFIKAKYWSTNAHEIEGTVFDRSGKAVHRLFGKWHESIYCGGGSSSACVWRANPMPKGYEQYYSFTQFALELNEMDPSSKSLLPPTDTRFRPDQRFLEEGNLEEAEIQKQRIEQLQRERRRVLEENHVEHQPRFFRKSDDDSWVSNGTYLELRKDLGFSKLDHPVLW
# UniProt Q15102, sequence (Q15102 whole entry, looked up): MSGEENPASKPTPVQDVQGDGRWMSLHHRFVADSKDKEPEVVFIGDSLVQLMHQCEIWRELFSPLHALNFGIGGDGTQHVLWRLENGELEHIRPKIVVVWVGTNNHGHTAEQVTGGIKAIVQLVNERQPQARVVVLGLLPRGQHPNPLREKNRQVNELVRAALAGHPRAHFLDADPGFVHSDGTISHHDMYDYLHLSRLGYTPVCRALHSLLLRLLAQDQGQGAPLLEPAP
# UniProt Q69YL0, sequence (Q69YL0 whole entry, looked up): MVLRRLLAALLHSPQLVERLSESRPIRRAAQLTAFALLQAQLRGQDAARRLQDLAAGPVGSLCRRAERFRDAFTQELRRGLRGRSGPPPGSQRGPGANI
# UniProt P51956, sequence (P51956 whole entry, looked up): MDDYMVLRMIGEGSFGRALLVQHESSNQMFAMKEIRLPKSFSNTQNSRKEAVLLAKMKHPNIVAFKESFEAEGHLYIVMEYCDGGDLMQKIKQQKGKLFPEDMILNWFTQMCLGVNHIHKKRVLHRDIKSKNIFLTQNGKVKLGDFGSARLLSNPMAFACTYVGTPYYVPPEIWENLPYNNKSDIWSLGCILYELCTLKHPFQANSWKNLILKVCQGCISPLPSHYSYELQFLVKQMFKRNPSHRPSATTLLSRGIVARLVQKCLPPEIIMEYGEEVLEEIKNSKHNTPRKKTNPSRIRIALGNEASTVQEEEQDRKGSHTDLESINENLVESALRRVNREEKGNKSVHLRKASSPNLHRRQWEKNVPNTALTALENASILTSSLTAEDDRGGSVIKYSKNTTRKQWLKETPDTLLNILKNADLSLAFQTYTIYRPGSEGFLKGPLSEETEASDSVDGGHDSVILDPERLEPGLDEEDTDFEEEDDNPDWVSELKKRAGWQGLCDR
# UniProt Q8WZ82, sequence (Q8WZ82 whole entry, looked up): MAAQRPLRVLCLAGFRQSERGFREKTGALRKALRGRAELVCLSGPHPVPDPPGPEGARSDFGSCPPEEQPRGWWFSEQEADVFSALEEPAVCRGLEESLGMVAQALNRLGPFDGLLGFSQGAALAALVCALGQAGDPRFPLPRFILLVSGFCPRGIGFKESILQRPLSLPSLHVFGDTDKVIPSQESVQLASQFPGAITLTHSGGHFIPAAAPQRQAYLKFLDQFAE
# UniProt Q9UH92, sequence (Q9UH92 whole entry, looked up): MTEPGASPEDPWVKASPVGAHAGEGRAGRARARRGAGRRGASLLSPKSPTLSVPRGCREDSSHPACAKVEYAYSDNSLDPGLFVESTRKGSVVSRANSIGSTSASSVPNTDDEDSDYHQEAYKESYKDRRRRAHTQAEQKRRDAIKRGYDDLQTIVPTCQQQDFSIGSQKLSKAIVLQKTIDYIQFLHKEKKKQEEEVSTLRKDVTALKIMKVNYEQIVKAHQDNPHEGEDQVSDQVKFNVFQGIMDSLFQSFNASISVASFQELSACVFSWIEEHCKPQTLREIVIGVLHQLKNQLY
# UniProt O75438, sequence (O75438 whole entry, looked up): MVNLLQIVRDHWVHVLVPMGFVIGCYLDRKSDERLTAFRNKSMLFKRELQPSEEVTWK
# UniProt O75052, sequence (O75052 whole entry, looked up): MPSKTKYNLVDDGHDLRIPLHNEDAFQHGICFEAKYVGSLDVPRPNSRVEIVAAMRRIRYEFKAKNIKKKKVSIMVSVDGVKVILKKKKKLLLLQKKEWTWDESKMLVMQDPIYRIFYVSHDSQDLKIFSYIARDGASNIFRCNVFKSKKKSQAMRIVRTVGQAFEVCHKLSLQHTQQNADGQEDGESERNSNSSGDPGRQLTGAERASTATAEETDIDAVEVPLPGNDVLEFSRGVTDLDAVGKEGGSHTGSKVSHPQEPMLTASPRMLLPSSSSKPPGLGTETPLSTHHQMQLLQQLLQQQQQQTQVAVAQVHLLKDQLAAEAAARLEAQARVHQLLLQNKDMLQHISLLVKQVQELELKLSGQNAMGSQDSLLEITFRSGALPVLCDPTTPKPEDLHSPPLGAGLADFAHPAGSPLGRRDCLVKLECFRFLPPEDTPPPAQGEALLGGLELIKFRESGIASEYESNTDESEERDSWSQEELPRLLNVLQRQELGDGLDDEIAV
# UniProt P25208, sequence (P25208 whole entry, looked up): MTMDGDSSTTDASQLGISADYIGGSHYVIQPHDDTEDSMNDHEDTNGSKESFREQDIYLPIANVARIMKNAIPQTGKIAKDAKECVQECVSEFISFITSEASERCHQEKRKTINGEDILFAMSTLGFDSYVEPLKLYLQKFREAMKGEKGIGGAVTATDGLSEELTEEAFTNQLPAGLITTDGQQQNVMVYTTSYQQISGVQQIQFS
Target,log2 fold change [1],log2 fold change [2],log2 fold change [3],log2 fold change [4],log2 fold change [5],log2 fold change [6],log2 fold change [7],log2 fold change [8],log2 fold change [9],log2 fold change [10],log2 fold change [11],log2 fold change [12],log2 fold change [13],log2 fold change [14],log2 fold change [15],log2 fold change [16],log2 fold change [17],log2 fold change [18],log2 fold change [19],log2 fold change [20]
NOS1AP (UniProt O75052),0.092,0.035,0.056,0.04,0.225,-0.001,0.179,-0.112,-0.089,0.193,-0.403,0.092,-0.074,,,,,,,
NEK3 (UniProt P51956),-0.046,-0.162,0.067,-0.024,0.014,,-0.169,-0.194,-0.027,-0.182,-0.013,0,0.036,0.167,-0.125,0.002,-0.465 (active),0.022,-0.125,0.007
NCBP2AS2 (UniProt Q69YL0),-0.255,-0.193,,0.027,-0.072,-0.063,-0.004,-0.064,-0.005,0.013,-0.03,0.031,0.031,-0.1,0.026,0.049,-0.906 (active),0.056,0.215,-0.081
NDUFB1 (UniProt O75438),-0.004,-0.08,0.396 (active),-0.026,0.006,0.009,-0.042,-0.09,-0.01,-0.021,-0.035,0.001,0.034,-0.099,-0.102,,0.282 (active),,0.015,
MMADHC (UniProt Q9H3L0),-0.024,-0.482 (active),,-0.013,0.006,0.015,0.031,0.07,-0.011,-0.061,0.139,-0.031,-0.011,0.087,0.03,0.047,0.181,-0.044,,0.062
NMU (UniProt P48645),0.094,0.072,0.077,-0.044,-0.017,-0.021,0.044,0.149,-0.055,-0.08,-0.076,0.034,-0.042,0,0.008,-0.008,0.271,-0.017,,-0.09
PAFAH1B3 (UniProt Q15102),-0.017,0.011,0.063,-0.102,0.069,0.021,-0.082,0.026,0.001,0.021,0.049,-0.006,-0.071,0.042,-0.098,-0.012,0.001,-0.109,-0.034,0.002
NPM3 (UniProt O75607),0.065,0.124,,0.036,-0.011,-0.122,0.032,0.031,-0.06,0.001,0.155,0.034,-0.04,-0.099,0.014,0.143,0.145,0,0,-0.042
NME2P1 (UniProt O60361),0.117,0.03,0.033,-0.162,-0.021,0.166,0.004,0.059,-0.145,0.034,-0.814 (active),0.003,-0.017,-0.177,0.198,,-0.074,,0.057,
OXR1 isoform 2 (UniProt Q8N573),-0.092,-0.09,0.127,,-0.004,,0.051,-0.038,,-0.067,-0.008,-0.022,0.047,-0.082,0.056,-0.015,-0.244,-0.138,,0.092
MYH10 isoform 3 (UniProt P35580),-0.082,-0.216 (active),0.094,-0.025,0.024,0.022,-0.034,0.002,0.024,-0.039,-0.056,0.017,-0.023,0.026,-0.036,-0.064,-0.077,0.019,-0.058,-0.005
NAGPA (UniProt Q9UK23),0.213,0.555 (active),0.071,-0.022,,-0.061,-0.008,0.068,0.022,,-0.132,0.014,,-0.065,0.084,-0.084,-0.083,-0.009,-0.017,-0.049
NPC1L1 (UniProt Q9UHC9),-0.029,-0.016,,,-0.016,0.045,0.013,0.005,,-0.093,-0.06,-0.038,0.093,0.2,,-0.081,,-0.026,0.033,-0.051
MLX (UniProt Q9UH92),0.047,-0.734 (active),0.162,-0.04,,0.052,-0.037,0.075,-0.149,,-0.169,0.149,,-0.007,0,0.142,-0.315,-0.171,-0.084,0.004
NFYB (UniProt P25208),0.008,0.019,,-0.007,-0.011,-0.054,0.162,-0.143,0,-0.001,-0.099,-0.051,0.03,-0.029,-0.055,0.031,0.085,0.111,-0.084,-0.019
OVCA2 (UniProt Q8WZ82),-0.352,-0.47,,,,-0.033,,,,,0.116,-0.052,,0.083,0.086,,-0.116,,,
OSBPL3 (UniProt Q9H4L5),0.136,0.621,-0.37,-0.235,0,,0.234,0.219,0.312,0.127,0.518,0.006,-0.11,-0.126,,0.164,,-0.284,-0.414,0.122
NME7 (UniProt Q9Y5B8),-0.014,-0.358 (active),-0.072,-0.033,-0.045,0.104,-0.117,0.054,0.016,-0.047,0.006,0.086,-0.006,,-0.044,0.014,-0.314,-0.109,-0.017,-0.001
